HCMV inh – qHTS Assay for inhibitors of the human cytomegalovirus (HCMV). HFF cells, HCMV-luciferase reporter, 72 h; hits give low values. activity change, negative = inhibition, % at 57.5 µM. 410,000 tested, 4.5% active; in the data active = activity change below about -60%; inconclusive = no clear call, values can overlap the other calls; inactive = above about -39%
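HFF cells seeded 16 h at 37C, treated with compounds, infected with luciferase-reporter HCMV at MOI 1 PFU/cell; luciferase read at 72 h post infection, normalized to buffer-only and Salinomycin controls.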
HCV inhibitor – qHTS Assay for Inhibitors of Hepatitis C Virus (HCV); 340,000 tested, 3.4% active; Potency, µM (titrated, usually from 41.8 µM), for the others: at the top dose activity change, negative = inhibition, usual class: inhibitors; AID 651820, 2012; Huh7.5.1 HCVcc-Cre infection, luciferase reporter, 44 h; also: potency is read from the fitted curve at half-maximal effect
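Reporter virus HCVcc-Cre (~0.5 moi) infects cells exposed to compound; seeding density 1,000 cells/well with 4 h settling beforehand. Luminescence, 15 sec read, taken 44 h post-infection following a 15 min RT substrate incubation.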
Sm TGR inh – qHTS Assay for the Inhibitors of Schistosoma Mansoni Peroxiredoxins; Schistosoma mansoni thioredoxin glutathione reductase (TGR), Q962Y6; purified TGR, DTNB reduction, TNB absorbance 405 nm; Potency, µM (doses to about 114 µM), for the others: at the highest dose activity change, negative = inhibition, hits mostly inhibitors; 360,000 tested, 3% active; also: potency is read from the fitted curve at half-maximal effect; nearly all actives have a fitted effect of over 60% in size
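TGR 20 nM + NADPH 100 uM (dispensed conc.), cpd preinc 15 min RT; start with NADPH (500 uM addition) then DTNB (15 mM addition). Kinetic TNB absorbance, 405 nm filter. Four-parameter Hill fit across titration.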
VACV mCherry inh – qHTS for Stage-Specific Inhibitors of Vaccinia Orthopoxvirus: mCherry Reporter Primary qHTS; Potency, µM (highest dose often 36.5 µM), for inactives: top-dose activity change, negative = inhibition, usual class: inhibitors; AID 720579, 2013; Vaccinia virus mCherry reporter infection, fluorescence; 310,000 tested, 0.63% active; calls by dose curve; tested in A549 cells; also: potency is read from the fitted curve at half-maximal effect; nearly all actives have a fitted effect of over 35% in size
VACV Venus inh – qHTS for Stage-Specific Inhibitors of Vaccinia Orthopoxvirus: Venus Reporter Primary qHTS; Vaccinia virus Venus reporter expression, fluorescence; Potency, µM (top dose mostly 36.5 µM), for the others: top-dose activity change, negative = inhibition, hits mostly inhibitors; 330,000 tested, 0.46% active; AID 720580, 2013; calls by dose curve; tested in A549 cells; also: potency is read from the fitted curve at half-maximal effect; nearly all actives have a fitted effect of over 30% in size
FMDV antiviral – High Throughput Screening for Foot and Mouth Disease Virus Antivirals | Potency, µM (doses to about 57.9 µM), for inactives: at the highest dose activity change, negative = inhibition, usual class: inhibitors | AID 1159524, 2015 | FMDV antiviral cell-based qHTS | 410,000 tested, 1.2% active; calls by dose curve; tested in HEK293T cells; also: read-out not given here; potency is read from the fitted curve at half-maximal effect; nearly all actives have a fitted effect of over 45% in size
Starred values were filed as active, the others as inactive; i = inactive; ? = inconclusive; . = no result shown; + = active, no number; ! = a repeat was not active; [ ] = another dose, or the depositor's remark. An excerpt weighted towards active compounds, which were near 9.3% of everything screened. Unless noted, calls follow the shape of the dose curve; as a rule, active = well fitted curve in the direction sought with a large enough effect; inconclusive = small, poorly fitted or top-dose-only effect, or another doubt; inactive = no such curve, though single readings can be large; an effect the other way counts as inactive or inconclusive. % is scaled to controls: 0 for no effect and ±100 for the full control effect.

SMILES | HCMV inh | HCV inhibitor | Sm TGR inh | VACV mCherry inh | VACV Venus inh | FMDV antiviral
COc1ccccc1NS(=O)(=O)c1cccc(NC(=O)c2cncc(Br)c2)c1 | ? | 12.6µM* | . | -9.2% | -28.1% | -4.7%
O=C(NNC1CC(=O)N(c2ccc(Br)cc2)C1=O)c1cccs1 (stereo unspecified) | -4.8 | -15.7% | ? | -6.9%[7.34 µM] | -1.0%[7.34 µM] | -3.6%
CCSc1nsc(NC(=O)Nc2cccc(F)c2)n1 | -97.9* | 10µM* | 0.9% | -17.4% | ? | ?
COC(=O)CNC(c1ccccc1)c1cc(C)ccc1NS(=O)(=O)c1ccc(C)cc1 (stereo unspecified) | -33.9 | 6.31µM* | 18.3% | -22.2% | -14.0% | -13.3%
CN=C(Nc1ccc(C(=O)OC)cc1)SC1CC(=O)N(c2ccccc2F)C1=O (stereo unspecified) | 123.6 | -15.1% | -0.8% | . | -28.6% | ?
Nc1ccc(S(=O)(=O)NCc2ccccn2)cc1 | -12.7 | 8.6% | -19.3% | i | -11.0% | 4.7%
CN(C)c1ccc2nc3ccc(=O)cc-3sc2c1 | -78.0* | . | . | 73.2% | ? | 74.7%
Cc1ccc(CN2C(=O)c3ccccc3Sc3ccc(C(=O)NC4CCCC4)cc32)cc1 | -26.2 | . | 12.3% | -21.6% | -22.1% | 11.0%
O=C(NCc1ccccc1Cl)c1nnc(Cc2cccc(F)c2)o1 | 7.5 | . | 10.3% | -3.4% | -8.4% | 6.5%
Cc1ccccc1C(=O)NC1(C(F)(F)F)N=C(c2ccccc2)N(C2CCCCC2)C1=O (stereo unspecified) | -102.4* | . | 1.5% | -6.4% | -2.2% | ?
CCOc1ccccc1CNS(=O)(=O)c1cc(-c2onc(C)c2C)ccc1OC | + | . | -5.1% | -14.8% | -12.6% | 53.9%
O=C1CC(=O)OC(c2ccc([N+](=O)[O-])cc2)O1 | . | . | . | 12.6µM* | 12.6µM* | 10µM*
COc1ccccc1N1CCN(C(=O)C2CCCN(S(=O)(=O)c3ccc4c(c3)oc(=O)n4C)C2)CC1 (stereo unspecified) | -60.0*! | ? | -2.9% | -10.2% | -13.9% | 25.1µM*
Cn1ncc(Cl)c1C(=O)NCc1cc(C(C)(C)C)n[nH]1 | 1.0 | -5.1% | 1.7% | -25.6% | -26.4% | ?
CCn1c2ccc(Cl)cc2c2nc3ccccc3nc21 | -3.2 | ? | 28.2µM* | . | . | -20.5%
O=C(N[C@H]1CC[C@@]23CCCN2C(=O)CCC[C@H]3[C@H]1Cc1ccccc1)c1cccnc1 | -11.0 | . | . | . | . | .
CC(=O)c1ccc(OCc2cc(C(=O)N3CCOCC3)no2)cc1 | 152.9 | -5.5% | 0.4% | -17.5% | -19.6% | 36.1%
COCCNC(=O)C1(C)CCN(C(=O)Cc2ccc(OC)c(OC)c2)C1 (stereo unspecified) | -21.0 | . | . | 26.3% | 10.5% | -15.3%
COc1ccccc1-c1cc(C(=O)Nc2c(C)nn(Cc3ccc(Cl)cc3)c2C)no1 | -73.8* | . | 8.1% | ? | ? | 28.2µM*
O=C1NC(c2ccccc2)(C(F)(F)F)SC2=CCCCCN12 (stereo unspecified) | 28.5 | 13.6% | 25.1µM* | i | -22.4% | -28.1%
C#CC(C)(CC)NC(=O)Cn1nnc(-c2ccc(OCc3ccccc3C)cc2)n1 (stereo unspecified) | -24.0 | . | 14.2% | ? | ? | -28.6%
COc1ccc(NC(=O)c2sc3nc(C)nc(N4CCN(c5ccccn5)CC4)c3c2C)cc1Cl | -37.7 | ? | -0.4% | -3.2% | -18.6% | -19.8%
COc1cc(/C=N/NC(=O)c2nnn(-c3nonc3N)c2C)ccc1OCc1ccc(Cl)cc1 | -60.5* | . | . | -4.9% | ? | 28.4%
O=C1CC(N2CCN(c3ccc(F)cc3)CC2)C(=O)N1c1ccc(F)cc1 (stereo unspecified) | 1.8 | 10.8% | -13.3% | . | . | -20.6%
Cc1ccnc(NC(c2cccc(O)c2)c2ccc3ccc(C)nc3c2O)c1 (stereo unspecified) | 8.5 | . | 1.58µM* | -15.4% | -7.0% | -17.0%

Source: PubChem BioAssay
